From PubChem BioAssay (Tox21)
Values joined by “and” are separate entries in the source; they are usually repeats but may differ in a detail not shown here. Identical values can stand only once. Inconclusive results are not listed. Entries that show only a call come without a potency. Some compounds were tested as several samples or in several runs, with calls that do not always agree. Active and inactive are the calls of the source. Calls follow the shape of the full dose curve.

Molecular target: 5-hydroxytryptamine receptor 2A (Homo sapiens) (UniProt P28223)
Sequence (P28223 whole entry, looked up): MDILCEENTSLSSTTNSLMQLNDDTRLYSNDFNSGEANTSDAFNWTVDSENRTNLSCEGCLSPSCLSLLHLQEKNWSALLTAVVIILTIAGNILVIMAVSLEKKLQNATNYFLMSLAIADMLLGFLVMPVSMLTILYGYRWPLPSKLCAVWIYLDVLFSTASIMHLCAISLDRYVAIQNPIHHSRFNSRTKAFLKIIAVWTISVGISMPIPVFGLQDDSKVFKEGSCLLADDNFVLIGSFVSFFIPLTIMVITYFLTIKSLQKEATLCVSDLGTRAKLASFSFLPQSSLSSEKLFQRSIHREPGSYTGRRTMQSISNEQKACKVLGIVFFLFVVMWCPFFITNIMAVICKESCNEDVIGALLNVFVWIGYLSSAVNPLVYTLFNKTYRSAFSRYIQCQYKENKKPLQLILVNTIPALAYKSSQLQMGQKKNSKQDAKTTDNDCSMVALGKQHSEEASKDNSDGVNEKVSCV
Experiment: 5-hydroxytryptamine receptor 2A (HTR2A) small molecule antagonists, cell-based qHTS assay (AID 1963586); also: nearly all actives have a fitted effect of over 45% in size
Method in brief: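 CHO cells stably expressing human HTR2A were plated for 18 h at 37 C, then loaded with calcium dye for 1 h. Compounds were preincubated 5 min at room temperature before DOI (4 nM solution) was added. Kinetic fluorescence was read for 3 min.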
Potency is read from the fitted curve at half-maximal effect.

Row | Structure (SMILES) | Potency | activity, negative = inhibition
1 | COCC(C)O (stereo not given) | inactive | –
2 | Cc1ccc(N)c(S(=O)(=O)O)c1 | inactive | –
3 | COC(=O)C(C)Oc1ccc(Oc2ncc(C(F)(F)F)cc2Cl)cc1 (stereo not given) | inactive | –
4 | COc1ccc(O)cc1 | inactive | –
5 | O=[N+]([O-])c1cc(C(F)(F)F)ccc1Cl | inactive | –
6 | O=C1O[C@H](CO)[C@@H](O)[C@H](O)[C@H]1O | inactive | –
7 | CCOC(=O)c1ccc(O)cc1 | inactive | –
8 | C=C(C)C(N)=O | inactive | –
9 | CCCCCCO | inactive | –
10 | OCCOCCN1CCN(C(c2ccccc2)c2ccc(Cl)cc2)CC1 (stereo not given) | 1.47 µM (active) and 1.63 µM (active) | –
11 | CCCCC/C=C\C/C=C\CCCCCCCC(=O)O | inactive | –
12 | NC(=O)NC1NC(=O)NC1=O (stereo not given) | inactive | –
13 | COCCOC(=O)c1ccccc1C(=O)OCCOC | inactive | –
14 | Cc1ccccc1Cl | inactive | –
15 | O=[Se](O)O | – | 3.34% [at 12.7 µM] (inactive)
16 | Cc1ccc2c(c1)C(=O)OC2=O | inactive | –
17 | CC1(C)S[C@@H]2[C@H](NC(=O)COc3ccccc3)C(=O)N2[C@H]1C(=O)O | inactive | –
18 | OC[C@@H](O)[C@@H](O[C@@H]1O[C@H](CO)[C@H](O)[C@H](O)[C@H]1O)[C@H](O)[C@@H](O)CO | inactive | –
19 | O=C(O)CC(O)C(=O)O (stereo not given) | inactive | –
20 | CCC(C)OC(=O)c1ccc(O)cc1 (stereo not given) | inactive | –
21 | O=C(O)c1ccccc1Nc1cccc(C(F)(F)F)c1 | inactive | –
22 | c1ccc2cc3ccccc3cc2c1 | inactive | –

Row | Structure (SMILES) | Potency | activity, negative = inhibition
23 | O=C(O)c1ccccc1C(=O)O | inactive | –
24 | CCCCC/C=C\C/C=C\CCCCCCCC(=O)OC | inactive | –
25 | CC1=C(/C=C/C(C)=C/C=C/C(C)=C/CO)C(C)(C)CCC1 | inactive | –
26 | CNC[C@H](O)[C@@H](O)[C@H](O)[C@H](O)CO | inactive | –
27 | Cc1ccncc1 | inactive | –
28 | Fc1ccc(Br)cc1 | inactive | –
29 | NCCN | inactive | –
30 | CSc1ccc(Cl)cc1 | inactive | –
31 | CC(=O)CCc1ccccc1 | inactive | –
32 | CC(=O)C1=C(C)[C@@H]2C[C@@]3(C1)[C@H](C)CC[C@H]3C2(C)C | inactive | –
33 | CCCc1c(OCCCCc2nn[nH]n2)ccc(C(C)=O)c1O | inactive | –
34 | CC1(C)O[C@@H]2[C@@H](CO[C@@]3(COS(N)(=O)=O)OC(C)(C)O[C@@H]23)O1 | inactive | –
35 | O=C(O)CN(CC(=O)O)CC(=O)O | inactive | –
36 | CC(C)OB(OC(C)C)OC(C)C | inactive | –
37 | CC[Si](OC(C)=O)(OC(C)=O)OC(C)=O | inactive | –
38 | Nc1cccc(C(F)(F)F)c1 | inactive | –
39 | Brc1cc(Oc2cc(Br)c(Br)c(Br)c2Br)c(Br)c(Br)c1Br | inactive | –
40 | C=CC(=O)NC(C)(C)CS(=O)(=O)O | inactive | –
41 | C[Si]1(C)O[Si](C)(C)O[Si](C)(C)O[Si](C)(C)O1 | inactive | –
42 | O=C(O)c1ccc(S(=O)(=O)N(Cl)Cl)cc1 | inactive | –
43 | CC(C)OC(=O)COc1ccc(Cl)cc1Cl | inactive | –
44 | C=CC(=O)OCCOCCOCCOCCOC(=O)C=C | inactive | –

Row | Structure (SMILES) | Potency | activity, negative = inhibition
45 | O=C(CC(C(=O)OC1CCCCC1)S(=O)(=O)O)OC1CCCCC1 (stereo not given) | inactive | –
46 | O=Cc1ccc(CO)o1 | inactive | –
47 | C[C@]12C[C@H](O)[C@H]3[C@@H](CCC4=CC(=O)CC[C@@]43C)[C@@H]1CC[C@@H]2C(=O)CO | inactive | –
48 | CCCCCCOC(C)=O | inactive | –
49 | CCc1nc(N)nc(N)c1-c1ccc(Cl)cc1 | inactive | –
50 | CC1=C(/C=C/C(C)=C/C=C/C(C)=C/C(=O)Nc2ccc(O)cc2)C(C)(C)CCC1 | inactive | –
51 | CCCCCCCCCCCCOC(=O)c1cc(O)c(O)c(O)c1 | inactive | –
52 | Brc1nc2ccccc2s1 | inactive | –
53 | C=CC[N+](C)(C)CC=C | inactive | –
54 | O=C(OCCOCCOC(=O)c1ccccc1)c1ccccc1 | inactive and 7.5 nM (active) | –
55 | OCCCc1ccccc1 | inactive | –
56 | OC[C@]1(O)OC[C@@H](O)[C@H](O)[C@@H]1O | inactive | –
57 | CC(=O)c1ccccc1 | inactive | –
58 | OCCOCCOCCO | inactive | –
59 | CCC(O)OCCCOC (stereo not given) | inactive | –
60 | Nc1ccc(O)c(C(=O)O)c1 | inactive | –
61 | CC(C)(C)C1CCC(O)CC1 (stereo not given) | inactive | –
62 | CCCCCCCCCCCO | inactive | –
63 | CCCCC(CC)COC(=O)/C=C\C(=O)OCC(CC)CCCC (stereo not given) | inactive | –
64 | O=S1(=O)CC=CC1 | inactive | –
65 | FC(F)(F)c1ccc(Cl)c(Cl)c1 | inactive | –
